Rows were chosen to be rich in hits. Some 3.2% of all compounds tested hit in one or more screens of this group.
PHOSPHO1 inh: PubChem AID 1565. Phosphoethanolamine/phosphocholine phosphatase (Homo sapiens), Q8TCT1. recombinant PHOSPHO1, absorbance phosphatase assay. inhibition, % at 13.3 µM. 290,000 compounds, 1.1% hits; in the data active = inhibition above about 60%
CHT inh: inhibitors of human choline transporter CHT | High affinity choline transporter 1 (Homo sapiens), Q9GZV3 | CHT-expressing cells, membrane potential dye, choline response; hits give low values | B-score at 10 µM | 310,000 compounds, 0.86% hits | AID 488975, 2010;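 active = B-score over 3 SD under the library average, and starting fluorescence ratio not unusually high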;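 also: choline stimulus applied at its EC90 after an EC20 pre-addition; B-score computed on integrated fluorescence ratio after choline addition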
ANO1 block: TMEM16A chloride channel inhibitors, primary screen, cell-based, HTS. Anoctamin-1 (Mus musculus), Q8BHY3. HEK293 TMEM16A/YFP iodide influx fluorescence, ionomycin. normalized B-score (activity score, 25-100; higher = stronger inhibition) at 10 µM. 310,000 compounds, 1.2% hits;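 active = ratio plate-corrected score three or more library SD toward inhibition, starting fluorescence score within five deviations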;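 also: score derived from kinetic fluorescence span divided by baseline fluorescence per well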
Target sequence (Q8BHY3 whole entry, looked up): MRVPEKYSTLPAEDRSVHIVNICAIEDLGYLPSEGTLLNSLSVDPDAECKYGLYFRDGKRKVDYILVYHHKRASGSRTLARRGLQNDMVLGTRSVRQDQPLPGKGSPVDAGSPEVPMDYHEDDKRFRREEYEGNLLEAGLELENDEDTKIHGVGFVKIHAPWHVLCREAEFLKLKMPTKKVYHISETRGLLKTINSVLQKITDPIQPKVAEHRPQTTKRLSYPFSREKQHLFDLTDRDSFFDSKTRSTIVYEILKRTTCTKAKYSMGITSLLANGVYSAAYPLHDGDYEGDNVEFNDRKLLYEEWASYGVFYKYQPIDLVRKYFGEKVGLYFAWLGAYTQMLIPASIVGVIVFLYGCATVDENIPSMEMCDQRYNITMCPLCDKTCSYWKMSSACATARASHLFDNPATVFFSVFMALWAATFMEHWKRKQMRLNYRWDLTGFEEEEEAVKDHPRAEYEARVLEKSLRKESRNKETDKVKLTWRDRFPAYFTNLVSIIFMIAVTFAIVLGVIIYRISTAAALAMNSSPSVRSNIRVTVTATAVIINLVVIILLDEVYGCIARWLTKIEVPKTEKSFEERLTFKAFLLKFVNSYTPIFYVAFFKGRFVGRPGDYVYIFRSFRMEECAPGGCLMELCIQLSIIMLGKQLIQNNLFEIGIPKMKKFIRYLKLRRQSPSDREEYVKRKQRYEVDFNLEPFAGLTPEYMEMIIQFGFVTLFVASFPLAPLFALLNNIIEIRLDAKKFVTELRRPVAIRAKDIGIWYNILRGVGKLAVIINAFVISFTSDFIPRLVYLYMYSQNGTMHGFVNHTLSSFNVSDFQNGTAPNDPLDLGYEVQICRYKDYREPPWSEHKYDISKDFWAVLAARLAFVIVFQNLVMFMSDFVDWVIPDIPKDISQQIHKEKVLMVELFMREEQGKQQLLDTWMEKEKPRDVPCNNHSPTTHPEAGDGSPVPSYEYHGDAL
ANO1 activ: TMEM16A chloride channel activators or potentiators, primary screen, cell-based, HTS; HEK293 TMEM16A/YFP-H148Q/I152L, iodide quench fluorescence; hits give low values; B-score at 10 µM; 340,000 compounds, 0.3% hits; AID 623877, 2012;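 active = fluorescence-ratio B-score plate-corrected deviation score at least 3 library SD below zero, with starting fluorescence score within 5 deviations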;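 also: channel opened by trigger with iodide after compound preincubation; score built on the fluorescence ratio of max minus min over baseline; more negative score means more quench and so TMEM16A activation or potentiation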
HDAC3 inh: HDAC3 deacetylase inhibitors, primary screen, biochemical, fluorescence, cell-free homogeneous; Histone deacetylase 3 (Homo sapiens), O15379; recombinant HDAC3, fluorogenic peptide/trypsin coupled; inhibition, % at 8.3 µM; 320,000 compounds, 0.15% hits; in the data active = inhibition above about 26%, passing the limit was not always enough; inconclusive = no clear call, values can overlap the other calls
CHT PAM: CHT positive allosteric modulators, primary screen, cell-based, membrane potential dye, choline EC20. 310,000 compounds, 0.49% hits. AID 488977, 2010. CHT-expressing cells; hits give high values; LV-AA mutant CHT in HEK293 cells. High affinity choline transporter 1 (Homo sapiens), Q9GZV3. B-score at 10 µM;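 active = initial fluorescence not abnormally high and integrated response B-score, plate-corrected, over 3 SD above library mean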
CHT inh conf: CHT inhibitors, confirmation, cell-based, membrane potential dye, duplicate. shares compounds with CHT inh. CHT activity remaining % of control (hits give low values), % at 10 µM. 2,400 compounds, 70% hits. CHT-expressing cells, choline membrane potential dye; LV-to-AA substituted CHT, HEK293 cells;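 active = choline transporter activity left, mean of duplicates at 10 µM, below buffer-only control mean minus 3 SD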;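 also: depolarization triggered by choline at its EC90 following an EC20 pre-addition; 0% = hemicholinium-3 full block and 100% = buffer-only control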
HEK293 CHT ctr: membrane potential effects in parental HEK293, counter-screen for CHT inhibitor project, cell-based, membrane potential dye. shares compounds with CHT inh. choline response; active = decrease or increase beyond buffer ±3SD. membrane potential ratio readout (active if shifted either direction beyond buffer ±3SD; no single direction) at 10 µM. 2,400 compounds, 4% hits;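 also: parental cells lack the transporter so any hit is non-specific; ratio is peak minus trough fluorescence over baseline after EC90 choline challenge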
Active calls of the source: *.

Results for CCN(Cc1ccccc1)C(=O)Cn1c(=O)n(CCC(=O)N2CCCCC2)c(=O)c2sccc21 ?
PHOSPHO1 inh: 22; CHT inh: inactive; ANO1 block: inactive; ANO1 activ: inactive; HDAC3 inh: 6; CHT PAM: inactive

Results for OCCN1CCN(c2ncnc3scc(-c4ccc(F)cc4)c23)CC1 ?
PHOSPHO1 inh: 24; CHT inh: -5.7*; ANO1 block: inactive; ANO1 activ: inactive; HDAC3 inh: 5; CHT PAM: inactive; CHT inh conf: 33%*; HEK293 CHT ctr: inactive

Results for CCOC(=O)N1CCC(NC(=O)Cn2nc(Cc3ccncc3)c3ccccc3c2=O)CC1 ?
PHOSPHO1 inh: -4; CHT inh: inactive; ANO1 block: inactive; ANO1 activ: inactive; HDAC3 inh: -3; CHT PAM: inactive

How did O=C(Nc1cccc([N+](=O)[O-])c1)C(=O)N1CCCCC1 do in these assays?
PHOSPHO1 inh: -1; CHT inh: -5*; ANO1 block: inactive; ANO1 activ: inactive; HDAC3 inh: 5; CHT PAM: inactive; CHT inh conf: inactive; HEK293 CHT ctr: inactive

Results for CCn1c(COc2ccc(=O)n(-c3ccccc3)n2)nnc1SCc1ccc(OC)cc1 ?
PHOSPHO1 inh: 24; CHT inh: -5.3*; ANO1 block: inactive; ANO1 activ: inactive; HDAC3 inh: -4; CHT PAM: inactive; CHT inh conf: inactive; HEK293 CHT ctr: inactive

Results for O=S(=O)(c1ccc2ccccc2c1)N1CCN=C1SCc1cccnc1 ?
PHOSPHO1 inh: 1; CHT inh: -5*; ANO1 block: inactive; ANO1 activ: inactive; HDAC3 inh: 0; CHT PAM: inactive; CHT inh conf: inactive; HEK293 CHT ctr: inactive

How did CS(=O)(=O)Nc1ccccc1C(=O)NCc1ccco1 do in these assays?
PHOSPHO1 inh: 18; CHT inh: inactive; ANO1 block: inactive; ANO1 activ: inactive; HDAC3 inh: -10; CHT PAM: inactive

Results for COc1ccccc1CNC(=O)COC(=O)CSc1ccc(Cl)cc1 ?
CHT inh: inactive; ANO1 block: inactive; ANO1 activ: inactive; HDAC3 inh: -2; CHT PAM: inactive

How did O=C(CN1C(=O)NC2(CCCc3ccccc32)C1=O)N1CCc2ccccc2C1 (centres undefined) do in these assays?
PHOSPHO1 inh: 2; CHT inh: -6.1*; ANO1 block: inactive; ANO1 activ: inactive; HDAC3 inh: -1; CHT PAM: inactive; CHT inh conf: 34%*; HEK293 CHT ctr: inactive

How did O=C(COC(=O)C1(c2ccccc2F)CCCC1)N1CCN(C(=O)c2ccco2)CC1 do in these assays?
PHOSPHO1 inh: 14; CHT inh: -5.4*; ANO1 block: inactive; ANO1 activ: inactive; HDAC3 inh: -5; CHT PAM: inactive; CHT inh conf: 68%*; HEK293 CHT ctr: inactive

What do the screens show for `CCn1cc(C(=O)NCCOC)c(=O)c2ccc(C)nc21`?
PHOSPHO1 inh: 10; CHT inh: inactive; ANO1 block: inactive; ANO1 activ: inactive; HDAC3 inh: 8; CHT PAM: inactive

How did O=C(COC(=O)c1ccc(Br)c(S(=O)(=O)N2CCOCC2)c1)NCC1CCCO1 (centres undefined) do in these assays?
PHOSPHO1 inh: -4; CHT inh: inactive; ANO1 block: inactive; ANO1 activ: inactive; HDAC3 inh: -1; CHT PAM: inactive

What do the screens show for `COc1ccc(S(=O)(=O)NCC2CCCN(C(=O)c3cccnc3)C2)cc1` (centres undefined)?
PHOSPHO1 inh: 26; CHT inh: inactive; ANO1 block: inactive; ANO1 activ: inactive; HDAC3 inh: 0; CHT PAM: inactive

Results for CC(=O)c1ccc(N2CCN(S(=O)(=O)c3ccc4c(c3)CC(C)N4C(=O)C3CC3)CC2)cc1 (centres undefined) ?
PHOSPHO1 inh: 33; CHT inh: inactive; ANO1 block: inactive; ANO1 activ: inactive; HDAC3 inh: -1; CHT PAM: inactive

How did S=C(c1ccccc1)N1CCN(c2ccccc2)CC1 do in these assays?
ANO1 activ: inactive

Results for CCCn1c2ccccc2c2cnn(CC(=O)NCCCN3CCN(c4ccccc4)CC3)c(=O)c21 ?
PHOSPHO1 inh: 30; CHT inh: -9.9*; ANO1 block: inactive; ANO1 activ: inactive; HDAC3 inh: 3; CHT PAM: inactive; CHT inh conf: 23%*; HEK293 CHT ctr: inactive

What do the screens show for `Cc1ccc2nc(-c3ccccc3)cc(C(=O)NCCCn3ccnc3)c2c1`?
PHOSPHO1 inh: 13; CHT inh: -11*; ANO1 block: inactive; ANO1 activ: inactive; HDAC3 inh: -5; CHT PAM: inactive; CHT inh conf: 30%*; HEK293 CHT ctr: inactive

What do the screens show for `Cn1c2ccccc2c2cnn(CC(=O)NCCCN3CCN(c4ccccc4F)CC3)c(=O)c21`?
PHOSPHO1 inh: 7; CHT inh: -5.5*; ANO1 block: inactive; ANO1 activ: inactive; HDAC3 inh: -1; CHT PAM: inactive; CHT inh conf: inactive; HEK293 CHT ctr: inactive

What do the screens show for `CCCCn1c(=O)[nH]c(=O)c2c1nc(-c1ccc(C)c([N+](=O)[O-])c1)n2CC`?
PHOSPHO1 inh: 36; CHT inh: inactive; ANO1 block: inactive; ANO1 activ: inactive; HDAC3 inh: -9; CHT PAM: inactive

What do the screens show for `O=C(Nc1ccc(S(=O)(=O)NC2=NCCCCC2)cc1)c1ccc(C(F)(F)F)cc1`?
PHOSPHO1 inh: 19; CHT inh: -6.8*; ANO1 block: inactive; ANO1 activ: inactive; HDAC3 inh: 0; CHT PAM: inactive; CHT inh conf: 41%*; HEK293 CHT ctr: inactive

How did CC1=C(C(=O)Nc2cccc(C(=O)NC3CCCC(C)C3C)c2)SCCO1 (centres undefined) do in these assays?
PHOSPHO1 inh: 37; CHT inh: -5.6*; ANO1 block: inactive; ANO1 activ: inactive; HDAC3 inh: 2; CHT PAM: inactive; CHT inh conf: 57%*; HEK293 CHT ctr: inactive

What do the screens show for `O=C(Oc1ccc(N(Cc2cccs2)C2=NS(=O)(=O)c3ccccc32)cc1)c1ccc(Cl)cc1`?
PHOSPHO1 inh: -8; CHT inh: inactive; ANO1 block: inactive; ANO1 activ: inactive; HDAC3 inh: 0; CHT PAM: inactive

Screening results (PubChem)
